# Screening data deposited in PubChem BioAssay by Broad Institute.
# An excerpt weighted towards active compounds, which were near 6.8% of everything screened.
# Pf Dd2 inh – P. falciparum Dd2 growth inhibition. SYBR Green, 72 h; active compounds read low. AID 1159554. 94,000 tested, 2.3% active. activity change, % at 10 µM; in the data active = activity change below about -80%; inconclusive = no clear call, values can overlap the other calls
# C diff HTS – blocks growth of Clostridium difficile; growth activity, negative = inhibition, % at 16 µg/mL (by protocol); Clostridium difficile clinical isolate growth, OD600, 24 h; active compounds read low; 86,000 tested, 0.25% active; AID 1259249;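 active = mean growth activity at or below -80% and every replicate also at or below -80%; inconclusive = mean at or below -80% but some replicate above -80%; inactive = mean growth activity above -80%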;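 note: 0% = DMSO wells and -100% = levofloxacin 16 µg/mL wells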
# Tcruzi prolif – blocks T. cruzi growth in NIH3T3 culture. 77,000 tested, 5.9% active. inhibition, % at 8.34 µM. T. cruzi beta-gal in NIH3T3, GalScreen luminescence, 90 h;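 active = mean inhibition above about 93%, with at least 55% of replicates each passing it, limit read from the data, passing the limit was not always enough; inconclusive = only one of those two conditions holds; inactive = neither condition holds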
# * hit, by the source's call; ? = inconclusive; / = no result given; ! = not confirmed by another sample.
SMILES,Pf Dd2 inh,C diff HTS,Tcruzi prolif
C[C@H]1CN([C@@H](C)CO)C(=O)c2ccccc2-c2ccccc2CO[C@H]1CN(C)C(=O)c1cc(Cl)cc(Cl)c1,-83*,-7,/
COc1cccc(CNC(=O)C[C@@H]2C=C[C@@H](NC(=O)C3CC3)[C@H](CO)O2)c1,-5,0,/
C[C@H]1CN([C@@H](C)CO)C(=O)c2cccc(NS(=O)(=O)c3ccccc3)c2O[C@H]1CN(C)C(=O)Nc1ccc(F)cc1,-13,-4,6
C[C@@H]1CN([C@@H](C)CO)C(=O)c2cccc(NC(=O)Nc3ccc4c(c3)OCO4)c2O[C@H]1CN(C)CC1CC1,-17,0,11
CCCC#Cc1ccc2c(c1)O[C@H](CN(C)C(=O)c1ccncc1)[C@H](C)CN([C@@H](C)CO)S2(=O)=O,-14,-2,84
CCCC#Cc1ccc2c(c1)O[C@H](CN(C)C(=O)C1CC1)[C@H](C)CN([C@H](C)CO)S2(=O)=O,-51,4,27
C[C@H]1CN([C@@H](C)CO)C(=O)Cc2cc(NC(=O)c3ccncc3)ccc2O[C@@H]1CN(C)Cc1ccc(C(=O)Nc2ccccc2N)cc1,-86*,-3,/
O=C(CC1CC1)N1CC2(C1)[C@H](c1ccccc1)[C@@H](CO)N2CC1CCOCC1,1,2,/
C/C=C/c1ccccc1[C@@H]1[C@@H](CO)N(c2ncc(CC)s2)[C@H]1C#N,-10,1,/
COC(=O)C[C@@H]1CC[C@H]2[C@@H](COc3ccc(NC(=O)c4cccc(OC)c4)cc3C(=O)N2C)O1,2,-5,-85
COc1ccc(S(=O)(=O)N(C)C[C@@H]2Oc3ncc(-c4cc5ccccc5o4)cc3C(=O)N([C@H](C)CO)C[C@@H]2C)cc1,-86*,5,81
COCC(=O)Nc1ccc2c(c1)OC[C@@H](C)N(Cc1ccncc1)C[C@@H](C)[C@H](OC)CN(C)C2=O,5,-1,-18
Cc1ccc(S(=O)(=O)N(C)C[C@H]2OCCCC[C@H](C)Oc3ccc(NC(=O)C4CCCCC4)cc3C(=O)N([C@@H](C)CO)C[C@H]2C)cc1,-89*,4,63
C[C@@H]1CCCCO[C@@H](CN(C)C(=O)Nc2cccc3ccccc23)[C@H](C)CN([C@@H](C)CO)C(=O)c2cc(NC(=O)Cc3ccccc3)ccc2O1,-81*,12,95
COc1ccc(S(=O)(=O)Nc2ccc3c(c2)C(=O)N([C@@H](C)CO)C[C@H](C)[C@H](CN(C)CC2CCCCC2)OCCCC[C@@H](C)O3)cc1,-36,-6,38
O=C(c1ccccc1)N1CC[C@@H]2[C@H](CO)Nc3ccc(C#Cc4cccc(F)c4)cc3[C@@H]21,-11,-1,46
C[C@@H]1CN([C@H](C)CO)C(=O)c2cccc(NC(=O)CCCCCC(=O)Nc3ccccc3N)c2O[C@H]1CN(C)Cc1ccccc1,-88*,1,/
CNC[C@@H]1Oc2cc(C#Cc3cccc(OC)c3)ccc2S(=O)(=O)N([C@@H](C)CO)C[C@@H]1C,-69,14,/
CCC(=O)Nc1ccc2c(c1)OC[C@H](C)N(C(=O)c1ccc(F)cc1)C[C@H](C)[C@@H](OC)CN(C)C2=O,10,-4,/
COc1ccc2c3c([nH]c2c1)[C@H](CO)NCC31CCN(C(=O)Nc2ccc3c(c2)OCO3)CC1,-94*,2,/
CCCC(=O)N1CCC2(CC1)CN(Cc1ccccc1F)[C@@H](CO)c1c2c2ccc(OC)cc2n1C,-83*,5,/
COc1ccc(S(=O)(=O)Nc2ccc3c(c2)C(=O)N([C@@H](C)CO)C[C@@H](C)[C@H](CN(C)S(C)(=O)=O)O3)cc1,10,5,-6
CCC(=O)N1CC2(CCN(C(=O)Nc3ccccc3F)CC2)c2c([nH]c3cc(OC)ccc23)[C@@H]1CO,-85*,-1,/
CCNC(=O)C[C@@H]1CC[C@@H]2[C@H](COC[C@H](O)CN2C(=O)Nc2ccc(C(F)(F)F)cc2)O1,-18,-97*!,18
COc1ccc(C#Cc2cnc3c(c2)C(=O)N([C@@H](C)CO)C[C@@H](C)[C@@H](CN(C)C(=O)c2ccccc2F)O3)cc1,-65,3,72
SMILES,Pf Dd2 inh,C diff HTS,Tcruzi prolif
COc1ccccc1CNC(=O)C[C@@H]1CC[C@@H]2[C@H](COC[C@@H](O)CN2C(=O)Nc2ccc(F)cc2)O1,21,0,-3
C[C@@H]1CN([C@H](C)CO)C(=O)c2cccc(NC(=O)Nc3ccc(C(F)(F)F)cc3)c2O[C@@H]1CN(C)Cc1ccc(Cl)c(Cl)c1,-33,/,90
C[C@@H]1CN([C@@H](C)CO)C(=O)Cc2cc(NC(=O)C3CCCCC3)ccc2O[C@@H]1CN(C)C,-8,-1,16
O=C(C[C@H]1CC[C@@H](NC(=O)c2cccnc2)[C@@H](CO)O1)NCCN1CCCCC1,-27,-5,/
C[C@@H]1CN([C@H](C)CO)S(=O)(=O)c2ccc(C#Cc3ccncc3)cc2O[C@H]1CN(C)S(=O)(=O)c1ccccc1,-54,0,57
CC(C)C#Cc1ccc2c(c1)O[C@H](CN(C)C(=O)Nc1ccccc1)[C@@H](C)CN([C@H](C)CO)S2(=O)=O,13,-6,/
COc1ccc(CN(C)C[C@H]2OCCCC[C@H](C)Oc3ccc(NC(=O)Nc4ccc(C(F)(F)F)cc4)cc3C(=O)N([C@@H](C)CO)C[C@H]2C)cc1,-75,8,59
CC(=O)N(C)C[C@H]1Oc2ncc(-c3ccc(C(=O)N(C)C)cc3)cc2C(=O)N([C@H](C)CO)C[C@@H]1C,7,0,-13
COCC(=O)N(C)C[C@@H]1Oc2cc(-c3cccnc3)ccc2S(=O)(=O)N([C@@H](C)CO)C[C@@H]1C,-1,-2,-1
C[C@H](CO)N1C[C@H](C)[C@@H](CN(C)Cc2ccc(Cl)c(Cl)c2)OCc2cn(nn2)CCCC1=O,0,1,17
COc1ccc2c3c([nH]c2c1)[C@@H](CO)N(Cc1ccccc1F)CC31CCN(C(=O)C2CCOCC2)CC1,-91*,3,/
C[C@@H]1CN([C@@H](C)CO)C(=O)Cc2cc(NC(=O)Nc3ccccc3)ccc2O[C@H]1CN(C)CC1CC1,-87*,1,-21
C[C@H]1CN([C@@H](C)CO)C(=O)c2cc(C#Cc3ccccc3F)cnc2O[C@@H]1CN(C)C(=O)C1CCCCC1,-85*,0,/
COc1ccc(S(=O)(=O)N(C)C[C@@H]2OCCCC[C@H](C)Oc3ccc(NS(=O)(=O)c4ccc(C)cc4)cc3C(=O)N([C@H](C)CO)C[C@@H]2C)cc1,-62,-2,113*
C[C@H](CO)N1C[C@H](C)[C@H](CN(C)S(=O)(=O)c2ccccc2F)Oc2cc(-c3ccncc3)ccc2S1(=O)=O,-36,7,/
